We go through 39 molecules from PubChem BioAssay (NCI).

About 83,000 compounds went through this panel and 20% of them were active in at least one assay; those are over-represented in the sample as a whole.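 Activity criterion: percent growth below 10, measured after cells in 96-well plates were exposed to a single compound concentration for 48 hours.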 Unmarked numbers belong to inactive results. The source made the active and inactive calls.

The subject of this assay is UACC-62 melanoma. Kind of assay: NCI-60 one-dose screen, 48 h (100 = growth as untreated, 0 = no growth, -100 = all killed). The conditions noted are these: 10 µM.
For `COc1cc(Cl)cc(-c2nn(-c3cccc(NC(=O)Nc4ccc(Cl)c(Cl)c4)c3)cc2-c2ccncc2)c1`, the growth was 4.38% (active).

As to `COc1cc2cc3c(nc2cc1OC)CCN3Cc1ccc(NC(=O)c2ccc(Cl)c(C(F)(F)F)c2)cc1`, the growth is 79.9%.

For the molecule `CCOC(=O)N1C/C(=C/c2ccc(Cl)cc2)C(=O)/C(=C/c2ccc(Cl)cc2)C1`, the growth is 67.6%.

As to `c1ccc(CSc2nnc3c4c5c(sc4nc(-c4cccnc4)n23)CCCCCC5)cc1`, the growth is 34.9%.

On to `Cc1cc2ccccc2nc1-c1ccccc1F`, for which the growth was 105%.

`COc1ccc(S(=O)(=O)Nc2c(/C=C\c3cc(OC)c(OC)c(OC)c3)ccc(OC)c2O)cc1`: the growth was 38.6%.

As for `N=C(N)c1ccc(-c2ccc(-c3cccs3)s2)s1`, the growth was -90.7% (active).

As to `CSc1cc(SC)ncn1`, the growth is 93.7%.

As for `Cn1c(C(N)=O)cc2c1-c1nc(Nc3ccccc3)ncc1CCC2`, the growth was 37.1%.

As to `CCOC(=O)N/N=C\C(C)=N\NC(=O)OCC`, the growth is 99.3%.

`Nc1cc2c(cc1Cl)-c1ccc([N+](=O)[O-])cc1/C2=N\O`: the growth is 78%.

For the molecule `Cc1cccc(C)c1NC(=O)c1sc2nc3c(cc2c1N)C(=O)CCC3`, the growth is 67.4%.

With `Cc1cc(C)c(CCc2cc(C)c(C)cc2C)cc1C`, the growth was 101%.

`CCN1CCC(CCOC)(CN2c3ccccc3Sc3ccc(Cl)cc32)C1` (centres undefined): the growth is -46.7% (active).

With `COc1ccc(OC)c(/C=C/c2nc(SCc3ccccc3)n(-c3ccc(Cl)cc3)n2)c1`, the growth is 33.9%.

On to `CN1CCC(CNc2cc(C3(C(=O)Nc4cc(C(=O)Nc5ccc(Cl)c(C(F)(F)F)c5)ccc4F)CC3)ncn2)CC1`, for which the growth was 32.9%.

`Cc1ccc(NC(=O)NC2CCCCC2)cc1`: the growth is 105%.

As for `CC1CN(Cc2ccccc2)C(=O)NC1=O` (centres undefined), the growth was 96%.

For the molecule `COc1cc(Cc2cc(-c3ccc(Cl)cc3)n[nH]c2=O)ccc1O`, the growth is 96.4%.

`CN(C)CCNC(=O)c1cccn2c(=O)c3cc4ccccc4cc3nc12`: the growth was -56% (active).

Turning to `CC(=O)CSC(C)=O`, the growth is 107%.

Take `c1ccc(C(NC2CC3CCC2C3)c2ccccc2)cc1` (centres undefined): the growth was 87.2%.

For `CC(C)=CCc1cc(O)cc2c1OC(C=C(C)C)C1=C2C(=O)C2=C(C1=O)S(=O)(=O)CCN2` (centres undefined), the growth was 9.11% (active).

`COc1cc2c(cc1OCCCN1CCN(c3ncnc4ccccc34)CC1)N=CC1CCCN1C2=O` (centres undefined): the growth is -91.8% (active).

For the molecule `Cc1cccc(Cl)c1NC(=O)c1ccc2nc(NC(=O)NC3CCN(C)CC3)sc2c1`, the growth was 106%.

Take `CCOC(=O)c1ccc(NC(=O)Nc2ncc(Cl)cc2Cl)cc1`: the growth is 87%.

`COc1cc(-c2nc(-c3nnc(-c4ccccc4Cl)o3)c3ccccn23)cc(OC)c1OC`: the growth was 69.8%.

`Nc1nc(N)c(NC(=O)CNc2ccc(C(=O)O)cc2)c(N)n1`: the growth was 101%.

Take `COc1cc(-c2cc(C(=O)N3CCN(C(=O)c4ccccc4NCc4cccs4)CC3)nc3cc(-c4ccccc4)nn23)cc(OC)c1OC`: the growth was 60%.

Consider `COc1ccc(NC(=O)CSc2nc3ccccc3c(=O)n2CCc2ccccc2)cc1`, for which the growth was 89.8%.

Turning to `COc1ccc(-c2nc3sc(C4CC4)nn3c2/C=C2/C(=O)Nc3ccc(OC)cc32)cc1`, the growth was 44%.

In the case of `O=C(Nc1cccc(Br)c1)c1cc(=O)[nH]c2ccccc12`, the growth was 80.9%.

With `FC(F)(F)c1ccc2nc(-c3nc(-c4ccccc4)n4ccccc34)[nH]c2c1`, the growth is 103%.

As for `Cc1cc(N(CCCNc2ccnc3cc(Cl)ccc23)Cc2cccs2)nc(Cl)n1`, the growth was 47.5%.

For the molecule `O=C1C(c2ccccc2)C2C=CC(C2)N1O` (centres undefined), the growth is 101%.

Take `CN1c2ccccc2[C@]2(Cc3ccccc3)Cc3ccccc3N[C@H]12`: the growth was 87.5%.

Regarding `CC1(C)CCC(=NNC(N)=S)CC1`, the growth was 103%.

Turning to `N=C(N)c1ccc(-c2ccc(-c3ccccc3)o2)nc1`, the growth is 103%.

As to `O=c1[nH]c(-c2ccc(Cl)cc2)nc2sc3c(c12)CCCC3`, the growth is 55.8%.
